Assay results: PubChem BioAssay AID778 (Sanford-Burnham Center for Chemical Genomics, 2007)
The whole screen tested about 96,000 compounds, of which about 20,000 (21%) were called active. These entries were drawn from the full list. A number with no mark means an inactive call.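 The calls were made as follows: active = CYP2C19 inhibition above a set limit at 5 µM in the primary screen (cut at about 50% in these data); inactive = the rest.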

target: Cytochrome P450 2C19 (Homo sapiens) (UniProt P33261); experiment: blockers of cytochrome P450 2C19 activity – biochemical, luminescence, ADME assay, primary screen (AID 778); details: CYP2C19 Supersomes, luciferin-H EGE luminescence, 30 min; at 5 µM; hits give high values;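 also: plate controls were negative control wells for no effect and 2.5 mM tranylcypromine positive control for full effect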
Sequence (P33261 whole entry, looked up): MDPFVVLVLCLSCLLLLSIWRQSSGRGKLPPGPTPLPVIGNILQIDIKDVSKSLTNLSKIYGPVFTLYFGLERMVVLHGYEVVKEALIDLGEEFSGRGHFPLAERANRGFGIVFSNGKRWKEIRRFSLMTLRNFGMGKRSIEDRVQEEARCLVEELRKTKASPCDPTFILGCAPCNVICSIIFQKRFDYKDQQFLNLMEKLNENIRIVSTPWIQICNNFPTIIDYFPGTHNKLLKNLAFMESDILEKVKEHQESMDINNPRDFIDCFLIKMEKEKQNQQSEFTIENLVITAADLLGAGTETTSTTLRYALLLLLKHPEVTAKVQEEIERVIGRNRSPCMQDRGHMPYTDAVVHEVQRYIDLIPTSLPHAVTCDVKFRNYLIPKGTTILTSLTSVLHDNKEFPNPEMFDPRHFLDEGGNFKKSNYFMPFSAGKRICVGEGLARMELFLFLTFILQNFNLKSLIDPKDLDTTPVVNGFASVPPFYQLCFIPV

| Compound | inhibition |
| --- | --- |
| Cc1ccc(S(=O)(=O)n2nc(OC(=O)C(C)(C)C)cc2N)cc1 | 21.6% |
| CCOC(=O)CN(Cc1ccc(OC)c(OC)c1)S(=O)(=O)c1ccc(OC)cc1 | 81.1% (active) |
| CN(c1ccc(C(=O)NCc2ccccn2)cc1)S(C)(=O)=O | 14.5% |
| CC(C)NS(=O)(=O)c1ccc(OCC(=O)Nc2ccc3c(c2)OCCO3)cc1 | 28.9% |
| O=C(c1ccco1)N1CCN(C(=O)C2CC(c3ccc(Cl)c(Cl)c3)=NO2)CC1 (stereo not given) | 53.8% (active) |
| CC1=NCCN1S(=O)(=O)c1ccc(Br)c(C)c1 | 27.7% |
| COc1cc(C(O)c2nc3ccccc3n2C)cc(OC)c1OC (stereo not given) | 46.5% |
| NC(=O)C1CCN(C(=O)c2ccc(-c3ccccc3)cc2)CC1 | 9.6% |
| CN1CCN(CC(=O)Nc2sc3c(c2C#N)CCC(C(C)(C)C)C3)CC1 (stereo not given) | 26.1% |
| O=C(CCN1C(=O)c2ccccc2C1=O)Nc1cccc(F)c1 | 78% (active) |
| CS(=O)(=O)c1sc2nc(-c3ccccc3)cc(-c3ccccc3)c2c1N | -2.6% |
| CCCc1[nH]nc2c1C(c1c(C)nn(-c3ccccc3)c1Cl)C(C#N)=C(N)O2 (stereo not given) | 49.2% |
| CCOc1cc(/C=N/O)cc(Br)c1OC | 45.6% |
| COC(=O)c1cc(S(=O)(=O)NC2CCN(Cc3ccccc3)CC2)cn1C | 0.8% |
| CCOc1ccc(CN(Cc2ccco2)S(=O)(=O)c2ccc(-n3cnnn3)c(OC)c2)cc1 | 57.7% (active) |
| CC(C)(C)c1cc2cccnc2n1Cc1cccc(F)c1 | 14.8% |
| CCC(C(=O)N1CCOCC1)n1c(C(=O)OC)cc2occc21 (stereo not given) | 35.4% |
| COc1ccc(N2CC(C)Cn3c2nc2c3c(=O)n(Cc3ccccc3F)c(=O)n2C)c(OC)c1 (stereo not given) | -10.2% |
| Nc1nc(C23CC4CC(CC(C4)C2)C3)cs1 | 40.8% |
| Cc1ccc2[nH]c3c(=O)n(Cc4ccccn4)cnc3c2c1 | -0.8% |
| CCOC(=O)c1[nH]c(C)c(C(=O)OCC(=O)N2c3ccccc3CC2C)c1C (stereo not given) | 0.9% |
| COc1ccc2nc(NC(=O)c3ccc(Br)s3)sc2c1 | 6.2% |
| C/C(=N\NC(=O)Cc1ccc(Cl)cc1)c1ccccn1 | 39.5% |
| CC(=O)c1c(C)n(-c2ccc(N(C)C)cc2)c2ccc(OCC(N)=O)cc12 | 18.6% |
| Cc1cc(C)nc(NC(=O)Nc2ccccc2C(F)(F)F)n1 | 21% |

| Compound | inhibition |
| --- | --- |
| CN1CCN(Cc2c(O)ccc3c2oc(=O)c2ccccc23)CC1 | -0.1% |
| COCCNC(=O)c1snc2ccc(Cl)cc12 | -5.7% |
| COc1cccc(N(CC(=O)Nc2cccc(N(C)S(C)(=O)=O)c2)S(C)(=O)=O)c1 | 35.8% |
| N#C/C(=C/c1ccc(Cl)cc1)NC(=O)c1ccccc1 | 3.3% |
| Cc1cc(C)c2cc(CN(Cc3cccs3)Cc3nnnn3CC3CCCO3)c(=O)[nH]c2c1 (stereo not given) | 84.5% (active) |
| COc1ccccc1C(=O)N1CCN=C1SCc1cccnc1 | 88.2% (active) |
| O=C1CCCN1CCCNc1ncnc2c1[nH]c1ccccc12 | 39% |
| Cn1c(=O)oc2cc(S(=O)(=O)N3CCC(C(=O)Nc4ccc(OC(F)(F)F)cc4)CC3)ccc21 | 30.4% |
| NC(=NC(=O)c1ccccc1)C1=C(O)CCC1=O | -8% |
| O=S(=O)(c1ccccc1)N(CC(O)CN1CCCCC1)c1ccccc1 (stereo not given) | 17.7% |
| CCn1c(COc2ccc(OC)cc2)nnc1SCC(=O)Nc1cc(OC)ccc1OC | 65.9% (active) |
| COc1ccc(S(=O)(=O)NC(CC(=O)NCc2ccccc2OC)c2ccco2)cc1 (stereo not given) | 38.2% |
| COC(=O)c1sccc1NC(=O)CCC1CCCC1 | -0.5% |
| CCCCCCC(=O)N(O)C1CC(=O)N(c2ccccc2)C1=O (stereo not given) | 27.1% |
| Cc1ccc(Cc2cnc(N)s2)o1 | 8.3% |
| O=C1CCc2cc(S(=O)(=O)N3CCC(C(=O)NCc4ccccc4Cl)CC3)ccc2N1 | 88.6% (active) |
| CCn1c(SCC(=O)Nc2ccc(OC)c(OC)c2)nnc1-c1c[nH]c2ccccc12 | 42.9% |
| Cc1cc([N+](=O)[O-])c(-c2ccc(/C=N/n3cnnc3)o2)cc1Cl | 63.7% (active) |
| CCCCC(=O)Nc1nc(C)c(-c2csc(Nc3ccc(Cl)cc3)n2)s1 | 45.9% |
| O=C(CC1Oc2ccccc2NC1=O)NCCCN1CCN(Cc2ccccc2)CC1 (stereo not given) | -1.2% |
| Cc1ccc(N2C(=O)C3C(c4ccccc4)(C2=O)C3(c2ccccc2)c2ccccc2)cc1 (stereo not given) | 8.1% |
| CCCN1CCN(CCCNC(=O)CN2C(=O)COc3ccccc32)CC1 | -16.5% |
| COc1ccc(Cn2c(C)c(C)c(C#N)c2NC(=O)Nc2ccc(F)cc2)cc1 | 4.4% |
| Cc1ccc(S(=O)(=O)NCc2cn3ccsc3n2)c(C)c1 | 11.3% |
| CCN(CC)Cc1c(C(=O)OC)nnn1-c1nonc1N | 4.8% |

| Compound | inhibition |
| --- | --- |
| Cc1ccc(C2CC2C(=O)NN)cc1 (stereo not given) | 47.6% |
| COc1ccc(CCN2CNc3c(c(=O)n(C)c(=O)n3C)C2)cc1OC | -22.1% |
| Cc1ccc(NC(=O)c2cc(-c3ccc(C)o3)nc3ccccc23)nc1 | -3.9% |
| COC(=O)c1cnn2c(C(F)(F)F)cc(-c3ccco3)nc12 | -9% |
| Cc1ncn(C23CC4CC(CC(O)(C4)C2)C3)n1 | 3.7% |
| Cc1nc2cc(-c3ccc(F)cc3)nn2c(N2CCOCC2)c1C | 5.1% |
| Cn1c(SCC(=O)Nc2cccc(O)c2)nnc1-c1ccc(S(=O)(=O)N2CCOCC2)cc1 | 2.3% |
| COc1ccc(NC(=O)CN2CCN(S(=O)(=O)c3ccc(F)cc3)CC2)cc1Cl | 0.5% |
| O=C(CC(O)(C(F)(F)F)C(F)(F)F)Nc1ccc(Cl)c(Cl)c1 | 77% (active) |
| CCCOc1ccc(NC(=O)C2CCCNC2=O)cc1 (stereo not given) | 3.9% |
| COc1ccc2nc(SCC(=O)Nc3c(C)cc(C)cc3C)[nH]c2c1 | 64.3% (active) |
| Cc1nc2nc(CSc3nc4ccccc4s3)cc(=O)n2[nH]1 | -9.6% |
| COc1ccc(Cl)cc1S(=O)(=O)N1CCN(CC(=O)C(C)(C)C)CC1 | 85.9% (active) |
| Cc1ccc(-n2c(=O)c(C#N)cc3c(=O)n4ccccc4nc32)cc1C | 6.5% |
| COc1ccc(OC)c(NC(=O)CSc2nc(N)c(-c3ccccc3)c(=O)[nH]2)c1 | 11.1% |
| Cc1cccc(Cn2c(N3CCN(c4ccccc4)CC3)nc3c2c(=O)n(C)c(=O)n3C)c1 | 72.8% (active) |
| CNC(=O)CSc1nnnn1-c1ccc(C)cc1C | 49.1% |
| COc1ccc2nc(NC3=NCN(CC4CCCO4)CN3)nc(C)c2c1 (stereo not given) | 2% |
| Cc1c(NC(=O)C(C)OC(=O)c2cc3c4ccccc4n(C)c3s2)c(=O)n(-c2ccccc2)n1C (stereo not given) | 3.3% |
| Cc1ccc(C)c(N2C(=O)CS/C2=N\NC(=O)c2ccccc2Cl)c1 | 63.7% (active) |
| COc1ccc(NC(=S)N2N=CCC2c2ccccc2)cc1 (stereo not given) | 41.5% |
| CN(c1nc2ccccc2n2c(-c3ccco3)nnc12)S(=O)(=O)c1ccccc1 | 1.3% |
| Cc1ccc(C2CC(c3cccc(C)c3)n3nc(N)nc3N2)cc1 (stereo not given) | 45.1% |
| Cc1ccn(C(CC(=O)c2ccc(Br)cc2)C(=O)O)n1 (stereo not given) | -25.7% |
| Cc1cccc(N2CCN(C(=O)C3CCN(S(=O)(=O)c4cnc[nH]4)CC3)CC2)c1C | 7.9% |

| Compound | inhibition |
| --- | --- |
| COC(=O)c1cc(NC(=O)CN2CCC(C(N)=O)(N3CCCCC3)CC2)cc(C(=O)OC)c1 | 14.3% |
| CCN(CC)CC(=O)Nc1nn(-c2ccccc2)nc1C(N)=O | -19.9% |
| Cc1c(CCO)c(=O)n(-c2ccccc2)n1S(=O)(=O)c1ccc(F)cc1 | 78.5% (active) |
| CCOC(=O)CSc1nc2sc3c(c2c(=O)[nH]1)CC(C)(C)OC3 | 67.6% (active) |
| Cc1ccc(C(=O)c2c(NC(=O)c3ccncc3)sc3c2CCCC3)cc1 | 28.7% |
| CCCc1nc2ccccc2c(C(=O)OCC(=O)c2ccc3c(c2)NC(=O)CO3)c1CC | -9.7% |
| Cc1cc(=O)oc(C)c1C(=O)Nc1cnc2ccccc2c1 | 0.8% |
| CCCc1ccc(OCC(=O)NNC(=S)NC(=O)c2ccco2)cc1 | 8.7% |
| CC(C)(C)NC(=O)C(c1ccco1)N(Cc1ccc2c(c1)OCO2)C(=O)Cn1nnc2ccccc21 (stereo not given) | 48.8% |
| CSC1=N/C(=C\c2ccc3c(c2)OCO3)C(=O)S1 | 0.4% |
| CCOP1(=O)C=C(C(C)(C)C)OC1c1ccc(F)cc1 (stereo not given) | 15.6% |
| COc1ccc(C2CC(=O)C=C(NCC3CCCO3)C2)cc1 (stereo not given) | 19.6% |
| Cc1cccc(NC(=O)c2ccc3ccccc3n2)n1 | 22.7% |
| CCN(CC(=O)Nc1ccccc1OC)C(=O)Cn1cnc2ccccc2c1=O | 1.7% |
| CCOc1ccccc1C(=O)NCCCn1ccnc1 | 93.4% (active) |
| CC(C)=C(NC(=O)c1ccco1)C(=O)NCCc1nc2ccccc2[nH]1 | -12.2% |
| COc1ccc(C(=O)Nc2ccc(S(=O)(=O)Nc3onc(C)c3C)cc2)cc1OC | 15.5% |
| C=CCn1c(SCc2c(C(=O)OC)sc(N)c2C(=O)OC)nnc1-c1ccc(Cl)cc1 | 57.1% (active) |
| CCc1ccc2oc(-c3ccc(N)cc3)nc2c1 | -5.5% |
| O=C1c2ccccc2C(O)N1Cc1ccccc1Cl (stereo not given) | 80.7% (active) |
| O=C(Nc1c2c(nn1-c1ccc(F)cc1)CS(=O)C2)C12CC3CC(CC(C3)C1)C2 (stereo not given) | 9.1% |
| CCCCN=C(N)/C(C(=O)OCC)=C(\O)c1ccc(OC)cc1 | 54.8% (active) |
| COc1ccc2c3c(c(=O)oc2c1OCC(=O)C(C)(C)C)CCCC3 | 15.9% |
| COc1ccc(N/N=C2/CCCCC2=O)cc1 | 3.1% |
| O=C(COC(=O)c1ccccc1C(=O)c1ccccc1)c1ccco1 | 84.4% (active) |
